PubChem BioAssay
Calls of active or inactive are those of the source. Unless noted, how the calls were made is not given here.

What was measured:
[1] = tested on: Wnt5a (protein binding on small-molecule microarray); experiment: Wnt5a binders on small-molecule microarray, primary screen, biophysical, 635/667 nm fluorescence (AID 1142); conditions: 635 nm fluorescence, higher = more signal;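 further: fluorescence read at 667 nm with signal to noise per printed feature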
[2] = cell viability in Huh7 cells, primary screen, cytotoxicity control for HCV replication inhibitor project, CellTiter-Glo luminescence, basal, 48 h (AID 1143); conditions: Huh7 HCV replicon, higher = more signal, called active from +8 up or from −8 down;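 further: Huh7 hepatoma cells carrying a hepatitis C replication reporter with no stimulus; test concentration not given here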
[3] = P. aeruginosa biofilm formation inhibitors, primary screen, PAO1 strain, BacTiter-Glo luminescence, LB-PBS (AID 1144); conditions: 12 h, higher = more signal
[4] = CREB reporter modulators without forskolin, primary screen, cell-based, PC12, CRE-LacZ reporter, unstimulated (AID 1145); conditions: no forskolin, luminescence, 4.5 h, higher = more signal, called active from +8 up or from −8 down
[5] = CREB reporter modulators under forskolin, primary screen, cell-based, PC12, CRE-LacZ reporter, forskolin-stimulated (AID 1146); conditions: luminescence, 4.5 h, higher = more signal, called active from +8 up or from −8 down;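 further: PC12 cells with 6xCRE LacZ reporter stimulated by forskolin 10 µM; beta-galactosidase reporter signal reflecting CREB driven transcription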
[6] = target: Streptavidin (Streptomyces avidinii) (UniProt P22629); experiment: streptavidin binders on small-molecule microarray, primary screen, artefact control for SMM compound annotation, biophysical, 635/667 nm fluorescence (AID 1147); conditions: streptavidin binding, higher = more signal;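 further: signal reflects streptavidin binding to arrayed compounds as a control protein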
Chain of Streptavidin (Streptomyces avidinii) (P22629 whole entry, looked up): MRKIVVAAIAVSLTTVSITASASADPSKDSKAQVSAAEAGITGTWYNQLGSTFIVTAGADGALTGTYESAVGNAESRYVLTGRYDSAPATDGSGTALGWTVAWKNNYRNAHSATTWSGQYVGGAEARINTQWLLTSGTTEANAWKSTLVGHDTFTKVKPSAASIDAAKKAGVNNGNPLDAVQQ

[7] = small-molecule binders of probe aInhba, primary screen, biochemical, small-molecule microarray, 635/667 nm fluorescence (AID 1148); conditions: higher = more signal;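 further: score merges 667nm spot fluorescence with signal-to-noise for antibody binding to printed compounds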
Torsin-1A (Homo sapiens) [8] = target: Torsin-1A (Homo sapiens) (UniProt O14656); experiment: torsin A binders from cell lysate, primary screen, small-molecule microarray, wild-type, 635/667 nm (AID 1149); conditions: COS7 hTOR1A-WT lysate, 635 nm fluorescence, higher = more signal
Chain of Torsin-1A (Homo sapiens) (O14656 whole entry, looked up): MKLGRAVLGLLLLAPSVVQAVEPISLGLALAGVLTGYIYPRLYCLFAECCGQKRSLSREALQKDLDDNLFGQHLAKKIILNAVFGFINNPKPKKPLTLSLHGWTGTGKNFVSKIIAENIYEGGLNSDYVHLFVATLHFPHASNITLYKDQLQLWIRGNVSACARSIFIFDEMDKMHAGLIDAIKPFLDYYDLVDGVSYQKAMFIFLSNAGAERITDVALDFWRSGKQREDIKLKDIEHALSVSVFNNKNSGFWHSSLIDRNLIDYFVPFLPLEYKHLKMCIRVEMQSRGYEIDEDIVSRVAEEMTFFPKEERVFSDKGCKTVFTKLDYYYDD

Torsin-1A (Homo sapiens) [9] = target: Torsin-1A (Homo sapiens) (UniProt O14656); experiment: small-molecule binders of mutant TOR1A in lysate, primary screen, cell lysate, small-molecule microarray, COS7 lysate, 635/667 nm fluorescence (AID 1150); conditions: COS7 hTOR1A mutant lysate, 635 nm fluorescence, higher = more signal;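 further: score pools 667 nm emission and signal to noise measuring lysate protein binding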
[10] = tested on: Sonic hedgehog protein (Shh); experiment: small-molecule binders of Shh protein, primary screen, biochemical, small-molecule microarray, 635/667 nm fluorescence (AID 1151); conditions: small-molecule microarray binding, 635 nm fluorescence; higher = more signal;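 further: Shh protein binding to compounds spotted on small-molecule microarray slides; score combines spot fluorescence intensity with signal-to-noise across triplicate slides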

Structure (SMILES)	composite z-score [1]	z-score [2]	z-score [3]	z-score [4]	z-score [5]	composite z-score [6]	composite z-score [7]	composite z-score (Torsin-1A (Homo sapiens) [8])	composite z-score (Torsin-1A (Homo sapiens) [9])	composite z-score [10]
[N-]=[N+]=NCc1ccccc1C[C@@]1(C(=O)NCC(O)CO)N=C(c2ccc(OCCCO)cc2)O[C@@H]1c1ccccc1 (stereo not given in full)	0.423	-4.03 (inactive)	0.141 (inactive)	1.8 (inactive)	0.617 (inactive)	-0.0302	0.0377	0.237	1.14	-0.982
C=CC[C@@]1(C(=O)N2CCCCC2)N=C(c2ccc(OCCCO)cc2)O[C@@H]1c1ccccc1N=[N+]=[N-]	0.288	-4.35 (inactive)	-0.588 (inactive)	4.01 (inactive)	-1.53 (inactive)	1.18	0.0391	-0.151	1.03	-0.0797
COc1ccc([Si](C)(C)[C@H]2[C@H](CC(=O)N3CCC[C@H]3CO)O[C@@]3(C(=O)N(Cc4cccc(N5CCOC5=O)c4)c4ccccc43)[C@@H]2C)cc1	0.307	-5.09 (inactive)	0.621 (inactive)	0.395 (inactive)	-0.135 (inactive)	0.0063	-0.0468	0.716	0.58	1.99
CO[C@H]1O[C@H](CO)[C@@H](OC(=O)Nc2ccccc2-c2ccccc2)[C@H](OC(=O)Nc2ccccc2-c2ccccc2)[C@@H]1OC(=O)Nc1ccccc1-c1ccccc1	0.689	-3.41 (inactive)	-0.399 (inactive)	0.391 (inactive)	0.0225 (inactive)	1.08	0.173	0.1	0.53	1.37
COC(=O)[C@H](Cc1ccccc1)N[C@H](/C=C/C1CC1)[C@@H](O)Cc1ccccc1	-0.711	-1.78 (inactive)	-0.555 (inactive)	2.59 (inactive)	-1.23 (inactive)	-0.841	-0.322	-0.795	-0.533	-0.345
O=C1NC(=O)C2C1C=CC(C(O)C1CC=CCC1)N2Nc1ccccn1 (stereo not given)	0.524	0.607 (inactive)	-0.893 (inactive)	-0.329 (inactive)	0.383 (inactive)	0.0992	-0.0645	0.153	-0.0899	0.682
COC(=O)c1c(CC[C@@H](CO)NC(=O)N[C@@H](Cc2ccccc2)Cn2cc(-c3ccccn3)nn2)oc(C(=O)N2CCOCC2)c1C(=O)OC	-0.216	-0.625 (inactive)	-0.301 (inactive)	0.498 (inactive)	-0.248 (inactive)	-0.0372	0.0184	-0.481	0.182	1.72
CN(C)CCCCCCNC(=O)[C@@H]1C[C@@H]2C(=O)N[C@@H](CCCC[N+](C)(C)C)C(=O)N2[C@@H]1c1ccc(O)cc1	0.133	-0.217 (inactive)	0.0162 (inactive)	0.155 (inactive)	-0.0457 (inactive)	-0.253	-0.589	0.659	0.771	1.66
COC(=O)[C@@]1(Cc2ccccc2)[C@H]2c3cc(C(=O)N4CCCC4)n(Cc4ccc(O)c(OC)c4)c3C[C@H]2CN1C(=O)c1ccccc1	0.343	-2.34 (inactive)	0.633 (inactive)	2.5 (inactive)	0.333 (inactive)	0.211	0.198	-0.0034	0.0381	-1.39
CCOC(=O)C1=CC[C@@H](c2ccc(C(F)(F)F)cc2)N(S(=O)(=O)c2ccc(C)cc2)[C@H]1c1ccccc1	0.328	-4.89 (inactive)	1.43 (inactive)	0.986 (inactive)	-0.052 (inactive)	1.5	0.316	0.504	0.658	0.0252
CCOC(=O)C1=CCC(c2ccc(F)cc2)N(S(=O)(=O)c2ccc(C)cc2)C1 (stereo not given)	0.0848	-2.8 (inactive)	0.046 (inactive)	0.481 (inactive)	-0.323 (inactive)	0.407	-0.0963	0.827	0.203	-0.282
C=CCOC(=O)[C@H]1[C@@H]2C(=O)O[C@@H](c3ccccc3)[C@@H](c3ccccc3)N2[C@@H](c2ccc(OCCOC(=O)[C@H]3C[C@H]4C(=O)N[C@@H](CCCCN(C)C)C(=O)N4[C@H]3c3cccc(OCCO)c3)cc2)[C@]12C(=O)Nc1ccc(I)cc12	0.559	-0.366 (inactive)	0.772 (inactive)	-0.671 (inactive)	0.892 (inactive)	0.457	0.12	0.166	0.629	2.27
COC(=O)[C@@]1(Cc2ccc(F)cc2)[C@H]2c3cc(C(=O)N(C)C)n(Cc4cc(C)n(C)n4)c3C[C@H]2CN1C(=O)c1ccccc1	0.692	-0.617 (inactive)	-0.0119 (inactive)	0.779 (inactive)	0.455 (inactive)	0.678	0.302	0.149	0.0322	0.303
COCC(=C=CC[C@@H](O)c1ccc(OCCO)cc1)C[C@@H](O)c1ccccn1	0.117	0.0073 (inactive)	0.0661 (inactive)	-0.0602 (inactive)	2.62 (inactive)	0.556	0.0001	0.0308	-0.467	1.04
COc1ccc([C@H]2C[C@H]3C(I)=C[C@@H]2C(=O)[C@]32CO2)cc1	-0.149	-0.307 (inactive)	-0.125 (inactive)	5.38 (inactive)	-1.6 (inactive)	1.25	-0.152	-0.067	-0.126	0.817
COCCCNC(=O)[C@]1(Cc2ccccc2)N=C(c2ccc(OCCCO)cc2)O[C@@H]1c1ccccc1CN=[N+]=[N-]	0.703	-3.68 (inactive)	-0.0105 (inactive)	-0.09 (inactive)	-1.03 (inactive)	1.31	0.491	0.52	0.82	-0.147
COc1cc2c(cc1OC)CN(C(=O)[C@H]1[C@@H]3C(=O)O[C@@H](c4ccccc4)[C@@H](c4ccccc4)N3[C@@H](c3ccccc3OCCO)[C@]13C(=O)Nc1ccc(C#CCCO)cc13)CC2	0.703	-0.964 (inactive)	0.677 (inactive)	0.712 (inactive)	1.64 (inactive)	0.225	-0.0567	-0.0954	0.142	1.75

Structure (SMILES)	composite z-score [1]	z-score [2]	z-score [3]	z-score [4]	z-score [5]	composite z-score [6]	composite z-score [7]	composite z-score (Torsin-1A (Homo sapiens) [8])	composite z-score (Torsin-1A (Homo sapiens) [9])	composite z-score [10]
CC[C@@H]1C=C(C(=O)O)[C@H](c2cccc3ccccc23)N1S(=O)(=O)c1ccc(C)cc1	0.0605	-0.0086 (inactive)	0.235 (inactive)	-0.723 (inactive)	0.754 (inactive)	0.985	-0.128	0.224	0.331	-0.173
CCCCN1CC=CC23O[C@@H]4/C=C\CCCOC(=O)C4[C@H]2C(=O)N(CCCCCO)[C@@H]3C1=O (stereo not given in full)	0.0311	-0.103 (inactive)	0.0433 (inactive)	0.333 (inactive)	-0.391 (inactive)	-1.43	-0.211	-0.0808	0.777	-0.695
CC(C)N1CC=CC23O[C@@H]4C=CCOC(=O)[C@@H]4[C@H]2C(=O)N(CCCCCO)[C@@H]3C1=O (stereo not given in full)	-0.094	-1.27 (inactive)	-1.56 (inactive)	-1.72 (inactive)	-0.679 (inactive)	-0.48	-0.152	-0.167	1.09	0.0095
C=CCC(OC(C)=O)[C@@H]1[C@@H](N(Cc2cc3ccccc3o2)C(=O)Cc2ccc(OC)cc2)c2cc(OCCCO)ccc2N1C(=O)c1ccc2ccccc2c1 (stereo not given in full)	-0.252	-1.58 (inactive)	-0.352 (inactive)	1.41 (inactive)	0.368 (inactive)	-0.277	-0.0791	-0.748	-0.502	0.688
O=c1cccc(-c2ccccc2Cl)o1	-0.196	-0.759 (inactive)	0.387 (inactive)	0.285 (inactive)	0.556 (inactive)	0.423	0.115	0.64	0.112	0.322
COCCCNC(=O)[C@@H]1c2ccccc2C(=O)N(Cc2ccccc2)[C@H]1c1ccc(CO)cc1	0.23	0.285 (inactive)	0.397 (inactive)	0.648 (inactive)	-1.01 (inactive)	0.158	0.343	0.662	1.29	0.857
C=CCN1C(=O)[C@]2(Cc3ccccc3)N=C(c3ccc(OCCCO)cc3)O[C@@H]2c2ccccc21	0.611	-3.85 (inactive)	0.000807 (inactive)	2.97 (inactive)	-1.79 (inactive)	0.752	0.13	0.443	0.842	1.79
OCC1C=C(/C=C/c2ccccc2)CN1Cc1ccccc1Br (stereo not given)	0.307	-2.1 (inactive)	0.0784 (inactive)	0.856 (inactive)	-0.181 (inactive)	0.828	0.126	-0.205	0.818	1.39
Cc1ccc(S[C@]2(C(=O)O)CC(=O)N(C(C)C)[C@@H]2c2ccc(CO)cc2)cc1	-0.201	-2.62 (inactive)	-2.2 (inactive)	-0.206 (inactive)	-0.244 (inactive)	-0.186	-0.147	-0.366	1.12	-0.317
CN(C)C(=O)[C@]1(Cc2ccccc2)N=C(c2ccc(OCCCO)cc2)O[C@@H]1c1ccccc1N=[N+]=[N-]	0.435	-4.22 (inactive)	0.54 (inactive)	-0.459 (inactive)	-1.58 (inactive)	1.06	0.143	0.37	0.523	0.0841
O=C(NCCN1CCOCC1)[C@@H]1c2ccccc2C(=O)N(Cc2cc(C(F)(F)F)cc(C(F)(F)F)c2)[C@H]1c1ccc(CO)cc1	0.556	-0.0199 (inactive)	0.623 (inactive)	0.468 (inactive)	-0.713 (inactive)	-0.601	0.0154	-0.027	0.133	-0.211
COC(=O)[C@@]1(Cc2ccccc2)[C@H]2c3cc(C(=O)N(C)C)n(CCc4c[nH]c5ccc(O)cc45)c3C[C@H]2CN1C(=O)c1ccccc1	0.0434	-1.51 (inactive)	0.562 (inactive)	0.0041 (inactive)	0.1 (inactive)	0.0497	0.0878	-0.343	0.604	0.647
COc1ccc([Si](C)(C)[C@@H]2[C@@H](CCn3cc(CCO)nn3)O[C@]3(C(=O)N(Cc4cccc(N5C(=O)c6cccc7cccc5c67)c4)c4ccccc43)[C@H]2C)cc1	0.206	-7.96 (inactive)	0.000859 (inactive)	2.93 (inactive)	-1.45 (inactive)	0.942	-0.0589	0.119	0.141	2.08
CO[C@H]1O[C@H](CO)[C@@H](OC(=O)Nc2ccc(Oc3ccccc3)cc2)[C@H](OC(=O)Nc2ccc3c(c2)OCO3)[C@@H]1OC(=O)Nc1ccc2c(c1)OCO2	1.31	-2.74 (inactive)	-0.168 (inactive)	0.502 (inactive)	-0.917 (inactive)	0.894	0.415	0.626	1.58	1.66
C[N+](C)(C)CCCCCCNC(=O)[C@H]1C[C@H]2C(=O)N[C@@H](Cc3ccccc3)C(=O)N2[C@H]1c1cccc(OCCO)c1	0.385	-0.236 (inactive)	-0.278 (inactive)	-0.252 (inactive)	-0.54 (inactive)	-0.563	0.0176	1.12	1.24	2.08
CCCCN1CC=CC23O[C@@H]4C=CCCOC(=O)C4[C@H]2C(=O)N(CCCCCO)[C@@H]3C1=O (stereo not given in full)	-0.276	0.342 (inactive)	-0.0153 (inactive)	0.199 (inactive)	0.794 (inactive)	-0.525	-0.233	0.226	0.735	-0.198
